High-throughput results: PubChem, National Center for Advancing Translational Sciences (NCATS)
Many of the other results were omitted from the sample, so hits are more common in it than they were.
KDM5B inhibitor: inhibitors of human KDM5B histone demethylase | Q9UGL1 | KDM5B demethylase, FDH-coupled NADH fluorescence (FDH is formaldehyde dehydrogenase) | Potency, µM (doses to about 57.7 µM), actives largely listed as inhibitors | hit rate 2.6% among 220,000; active means well fitted inhibition curve with a large enough effect; further: nearly all actives have a fitted effect of over 70% in size
Target sequence (Q9UGL1 whole entry, looked up): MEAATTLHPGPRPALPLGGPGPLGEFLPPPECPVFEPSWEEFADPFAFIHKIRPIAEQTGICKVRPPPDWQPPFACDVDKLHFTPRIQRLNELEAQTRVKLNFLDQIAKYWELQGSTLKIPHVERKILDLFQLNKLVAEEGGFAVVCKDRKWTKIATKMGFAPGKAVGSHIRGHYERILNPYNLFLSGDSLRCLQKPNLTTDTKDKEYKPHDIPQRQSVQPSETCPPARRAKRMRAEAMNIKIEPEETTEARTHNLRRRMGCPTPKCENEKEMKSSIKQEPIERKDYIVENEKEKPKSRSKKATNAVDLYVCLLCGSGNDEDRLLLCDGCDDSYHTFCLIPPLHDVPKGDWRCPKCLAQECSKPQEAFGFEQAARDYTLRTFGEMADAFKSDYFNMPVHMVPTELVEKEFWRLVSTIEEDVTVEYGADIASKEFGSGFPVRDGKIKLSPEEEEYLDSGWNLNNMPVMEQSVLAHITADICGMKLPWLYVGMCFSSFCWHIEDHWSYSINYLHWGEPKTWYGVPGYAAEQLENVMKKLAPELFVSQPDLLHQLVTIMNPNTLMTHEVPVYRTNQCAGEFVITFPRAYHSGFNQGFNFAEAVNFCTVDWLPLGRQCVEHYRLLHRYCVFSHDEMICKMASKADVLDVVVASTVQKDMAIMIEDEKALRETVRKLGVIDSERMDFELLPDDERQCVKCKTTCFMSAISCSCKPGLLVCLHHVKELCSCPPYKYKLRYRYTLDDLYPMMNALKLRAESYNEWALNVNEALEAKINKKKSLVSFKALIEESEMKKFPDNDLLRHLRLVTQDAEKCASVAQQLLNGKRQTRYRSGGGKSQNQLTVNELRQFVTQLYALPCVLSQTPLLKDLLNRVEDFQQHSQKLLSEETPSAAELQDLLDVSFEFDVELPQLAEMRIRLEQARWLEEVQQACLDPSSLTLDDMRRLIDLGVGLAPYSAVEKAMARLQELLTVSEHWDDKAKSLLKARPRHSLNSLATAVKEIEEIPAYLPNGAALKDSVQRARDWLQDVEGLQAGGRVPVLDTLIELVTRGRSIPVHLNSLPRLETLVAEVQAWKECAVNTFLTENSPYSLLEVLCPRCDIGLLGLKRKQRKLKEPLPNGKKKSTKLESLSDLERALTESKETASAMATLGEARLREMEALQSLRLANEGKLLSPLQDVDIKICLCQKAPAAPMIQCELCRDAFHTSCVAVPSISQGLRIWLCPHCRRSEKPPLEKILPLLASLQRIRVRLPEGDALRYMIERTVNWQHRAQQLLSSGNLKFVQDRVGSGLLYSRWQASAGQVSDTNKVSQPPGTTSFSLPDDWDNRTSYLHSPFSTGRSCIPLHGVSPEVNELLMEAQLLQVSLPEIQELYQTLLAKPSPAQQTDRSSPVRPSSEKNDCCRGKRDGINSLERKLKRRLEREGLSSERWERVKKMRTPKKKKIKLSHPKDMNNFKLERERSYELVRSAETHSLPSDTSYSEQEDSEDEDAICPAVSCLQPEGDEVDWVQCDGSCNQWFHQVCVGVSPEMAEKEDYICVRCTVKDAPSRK
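Measured: NADH fluorescence change, 30 min, RT. System: KDM5BΔAP 200 nM final, H3K4me3 peptide, α-KG, Fe(II), ascorbate, NAD⁺ plus FDH, pH 7.5 HEPES. Compounds: titrated, 10 min pre-incubation with enzyme.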
Of the large screens only hits and unclear results are named; the others gave an inactive call.

Cc1cc(=O)n2[nH]c(NCc3ccccc3)nc2n1	none
CN(C)c1ccc(N=c2cc(-c3ccccc3)cc(-c3ccccc3)s2)cc1	none
COc1ccc(-n2cc(CN3CCCC(CO)C3)c(-c3cccc(F)c3)n2)cc1 (centres undefined)	KDM5B inhibitor 35µM
COc1ccc(NC(=O)N2C[C@@H]3C[C@H](C2)c2ccc(NC(=O)Nc4cccc(C#N)c4)c(=O)n2C3)cc1	KDM5B inhibitor 28.2µM
CCc1ccc(NC(=O)CNC(=O)c2ccc(OC)cc2)cc1	none
Cn1cc(-c2cnc3[nH]cc(CC(=O)Nc4cccnc4)c3c2)cn1	KDM5B inhibitor 39.8µM
COC(=O)NCCc1ccncc1	none
O=C(NCCc1ccccn1)c1ccc(C(F)(F)F)cc1	none
O=C(Nc1ccc(Cl)cc1)N1Cc2[nH]cnc2C[C@H]1c1nc(-c2ccc(F)c(Cl)c2)no1	none
COc1ccc(Cl)cc1C(=O)N1CCc2nc3cc(-c4ccccc4)[nH]n3c(=O)c2C1	KDM5B inhibitor 25.1µM
Cc1cccc([S+](=O)([O-])N2CCC3(CC2)OCCN(CC2CC2)C3=O)c1	none
COc1ncccc1-c1cc2c(ccn2Cc2ccncc2)c(N2CCOCC2)n1	KDM5B inhibitor 7.9µM
CN1CCC2(C1)CN(CC1CCOCC1)c1ccc(C(=O)NCCc3ccccc3)cc12 (centres undefined)	KDM5B inhibitor 32µM
Cc1noc2c(-c3ccc(N4CCOCC4)cc3)cc(-c3cccs3)nc12	none
CCOCC1(C)COc2ccc(C(=O)Nc3ccc(Cl)cc3)cc2N1 (centres undefined)	KDM5B inhibitor 28.2µM
COc1ccccc1-c1cc(C(=O)N2CCCC2)nc2c1cnn2C	KDM5B inhibitor 79µM
COCCNC(=O)C1CN(Cc2ccccc2)C(=O)N1 (centres undefined)	none
COc1cc(NC(=O)N[C@H]2CO[C@H]3[C@@H]2OC[C@@H]3Nc2nccc(-c3ccc(-c4ccccc4)cc3)n2)cc(OC)c1	none
CC(C)c1cc(C(=O)Nc2ccc(C(=O)N(C)C)cc2)c2ccccc2n1	none
COc1ccccc1NC(=O)c1cc2c(N3CCSCC3)nc(C)cn2n1	KDM5B inhibitor 28µM
O=C(c1ccccc1OCC1CCCN(Cc2cccs2)C1)N1CCCC1 (centres undefined)	none
COc1ccc(C(=O)N(CC#N)C2CC2)cc1OC	none
COc1cc(/C=C(/C#N)c2ccc(C(F)(F)F)cn2)cc(OC)c1	none
COc1ccccc1CN1Cc2[nH]cnc2C[C@H]1c1nc(-c2cccc(C)c2)no1	none
COc1ccc(Nc2nc(N)c(C(=O)c3ccc(OC)c(OC)c3OC)s2)cc1	none
Cc1noc(-c2ccn3c(CNC(=O)COc4ccc(F)cc4)nnc3c2)n1	KDM5B inhibitor 12.6µM
C/C(=N\NC(=S)Nc1ccc(C)cc1)c1ccc([N+](=O)[O-])cc1	none
COc1cc(C(=O)NCCc2ccccc2)ccc1OCC(=O)N1CCOCC1	none
N#CCCN(C(=O)COC(=O)c1nn(-c2ccccc2)c(=O)c2ccccc12)c1ccccc1	none
CCOc1ccc(CNCc2ccccn2)cc1OCC	none
Cc1ccc(S(=O)(=O)N(CC(=O)N2CCc3ccccc3C2)Cc2cccc(C)c2)cc1	none
Cc1ccc(C(=O)c2sc(Nc3ccccc3)nc2N)c(C)c1	none
COCCN1Cc2ccc(NCC(C)C)nc2C(C)(C(=O)NCc2cccnc2)C1 (centres undefined)	KDM5B inhibitor 31.6µM
Cc1cc(C)n2nc(SCC(=O)c3cc(C)n(C(C)C)c3C)nc2n1	none
COc1cc(OC)cc(C(=O)NCC2CCCN(Cc3cnn(C)c3C)C2)c1 (centres undefined)	none
COc1cccc(-c2ccccc2NC(=O)C2CCN(CC(=O)O)CC2)c1	none
CC1(C)[C@H]2CC[C@@H](CNC(=O)c3ccccc3Cl)[C@@H]1C2	none
Cc1cc(C)c(S(=O)(=O)N2CCC(C(=O)NCc3csc(-c4ccccc4)n3)CC2)c(C)c1	none
C=CCOc1ccc(CNC2CC2)cc1	none
Cc1cnc(C(=O)N2CCCN(C(=O)C3CC3)C(c3ccccc3)CC(=O)NCC2)cn1 (centres undefined)	none
COc1ccc(C(=O)NC[C@@H]2CC[C@H]3C[C@@H]2C3(C)C)cc1	none
COc1ccc(NC(=O)Nc2ccc(C)n(CC(=O)N3CCCN(C)CC3)c2=O)cc1	none
Cc1ccc(OCc2nc(-c3cc(C)nc4ccccc34)no2)c(C)c1	none
CC(=O)c1cccc(NC(=O)Cn2c(=O)n(-c3ccc(F)cc3)c(=O)c3c2cc(C)n3C)c1	none
CC(=O)NC1(C)CCN(Cc2ccc(-c3ccc(N4CCOCC4)cc3)cc2)C1 (centres undefined)	KDM5B inhibitor 28µM
O=c1cc(N2CCOCC2)oc2c(Nc3ccccc3)nccc12	none
Cc1ccc(C(=O)N2CCn3c(nn(-c4cccc(Cl)c4)c3=O)C2)cc1	none
COCc1ccc2c(c1)c(OC(C)(C)C(=O)NCCCn1ccnc1)nn2Cc1ccccc1	none
Cc1ccc(-c2cc3c(=O)n(CCNC(=O)c4ccco4)ccn3n2)c(C)c1	none
Cc1ccc(NCC(=O)Nc2ccc(CC#N)cc2)c(F)c1	none
Cc1nn2c(c1-c1ccccc1-c1ccccc1)N(C(=O)c1ccn(C)n1)CCC2	none
Cc1ccc(-c2nnc([C@H]3CCN(C(=O)COCC(=O)O)C3)o2)cc1	none
Cc1c(OC(=O)c2ccccc2Cl)cccc1OC(=O)c1ccccc1Cl	none
O=C(Nc1ccc(F)cc1)c1c[nH]c2cccnc12	none
COc1cccc(-c2ccc(NC(=O)C3CCCN(C(=O)CC(F)(F)F)C3)cc2)c1 (centres undefined)	none
O=C(NCc1ccc(N2CCCC2)nc1)c1ccc(F)cc1	none
C#CCN1CCC(CN(CC)CC)CC1	none
Cc1ccc(C(=O)N2CCC3(CC2)CC(=O)N(c2ccccc2)c2ccccc2O3)cc1	none
CCOc1ccc(NC(=O)Cn2cccc2-c2nc(-c3ccccc3)no2)cc1	none
COc1ccc(OC)c(C2CCCN2C(=O)NCCn2ccnc2)c1 (centres undefined)	none
CC1=C(C)CC(C(=O)NC(c2ccccc2)c2ccccc2)C(C(=O)O)C1 (centres undefined)	none
Cc1ccc(CNC(=O)c2cc3c(N(C)Cc4ccccc4)nc(C)cn3n2)cc1	KDM5B inhibitor 28.2µM
CN(CC#CC1(C)CCCC(C)(C)O1)Cc1ccccc1 (centres undefined)	none
CC(=O)NCc1cn[nH]c1-c1ccc(Cl)cc1	none
COc1cccc(-c2nnnn2[C@H]2CO[C@H]3[C@@H]2OC[C@@H]3NC(=S)Nc2ccc(F)cc2)c1	none
FC(F)(F)c1cc(N2CCNCC2)c2ccccc2n1	none
c1csc(CN2Cc3[nH]cnc3C[C@H]2c2nc(-c3ccncc3)no2)c1	KDM5B inhibitor 28.2µM
COc1ccc(-n2c(SCC(=O)N(C)c3ccccc3)nc3[nH]ncc3c2=O)cc1Cl	none
COc1ccccc1NC(=O)N1CCC(Oc2ncccc2C(=O)N2CCOCC2)C1 (centres undefined)	none
COc1ccc(CCC(=O)Nc2ccc3c(N4CCOCC4)ncnc3c2)cc1	none
